# From PubChem BioAssay (NCI)
# About 79,000 compounds went through this panel and 15% of them were active in at least one assay; those are over-represented in the sample as a whole. Values without a mark were called inactive. Activity calls are given as the source filed them. No stated cut-off is given here; in the data, active means growth inhibition above about 70%; inactive means the rest.
# Tests used:
# [1] = NCI Yeast Anticancer Drug Screen. Data for the rad52 strain (AID 147);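 further: 0% = growth of vehicle-treated control cultures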; conditions: S. cerevisiae rad52 mutant growth inhibition, hits give high values
# Method in brief: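 Measured: yeast growth inhibition. System: strain with a defined DNA damage repair alteration. Reference: vehicle-treated control cultures.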
# [2] = NCI Yeast Anticancer Drug Screen. Data for the wt1 strain (AID 149);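 further: 0% = growth of vehicle-treated wt1 cultures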; conditions: S. cerevisiae wt1 strain (SPY 50644) growth inhibition, hits give high values
# Method in brief: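 The wt1 strain was treated with compounds, and growth was compared with vehicle-treated cultures to give inhibition.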
# [3] = NCI Yeast Anticancer Drug Screen. Data for the rad50EPP+ strain (AID 151);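 further: 0% = growth of vehicle-treated control cultures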; conditions: S. cerevisiae rad50 mutant strain, hits give high values
# Method in brief: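 One strain with a rad50 alteration (rad50EPP+) was compound-treated, its growth then compared to that of vehicle controls.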
# [4] = NCI Yeast Anticancer Drug Screen. Data for the mgt1 strain (AID 153); conditions: S. cerevisiae mgt1 mutant growth inhibition, hits give high values
# Method in brief: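 After exposure of the mgt1 yeast mutant to compound, growth was measured and reported as inhibition compared with vehicle controls.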
# [5] = NCI Yeast Anticancer Drug Screen. Data for the rad50 strain (AID 155);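 further: 0% = growth of vehicle-only cultures of the same strain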; conditions: S. cerevisiae rad50 strain growth inhibition, hits give high values
# Method in brief: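 Cells are treated with compound, grown, and their growth is then scored against vehicle-only cultures of the same repair-deficient yeast strain.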
# [6] = NCI Yeast Anticancer Drug Screen. Data for the mec2-1 strain (AID 157); conditions: S. cerevisiae mec2-1 strain, hits give high values
# Method in brief: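 Test agents were screened against the mec2-1 yeast strain, with defined DNA repair or cell cycle alteration. Growth was scored as inhibition against vehicle-only controls.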
# [7] = NCI Yeast Anticancer Drug Screen. Data for the rad14 strain (AID 159);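 further: 0% = growth of vehicle-treated control cultures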; conditions: S. cerevisiae rad14 strain growth inhibition, hits give high values
# Method in brief: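 Readout: yeast growth inhibition, referenced to vehicle-only cultures. Strain bears a defined alteration in DNA damage repair.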
# [8] = NCI Yeast Anticancer Drug Screen. Data for the sgs1 mgt1 strain (AID 161);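 further: 0% = growth of cultures given vehicle only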; conditions: S. cerevisiae sgs1 mgt1 strain, hits give high values
# Method in brief: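 Test agents were incubated with a DNA-repair-mutant yeast strain. Growth was then read and compared against vehicle-treated controls.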
# [9] = NCI Yeast Anticancer Drug Screen. Data for the CLN2oe strain (AID 163);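 further: 0% = growth of vehicle-only control cultures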; conditions: S. cerevisiae CLN2oe strain, hits give high values
# Method in brief: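 Here, growth inhibition in a cell-cycle-altered yeast strain after compound exposure was quantified against vehicle control growth.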
# [10] = NCI Yeast Anticancer Drug Screen. Data for the cln2 rad14 strain (AID 165);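 further: 0% = growth equal to vehicle treated cultures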; conditions: S. cerevisiae cln2 rad14 strain, hits give high values
# Method in brief: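 Growth of compound-exposed yeast (cln2 rad14 genotype) measured and expressed as inhibition relative to vehicle.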
# [11] = NCI Yeast Anticancer Drug Screen. Data for the bub3 strain (AID 167); conditions: S. cerevisiae bub3 mutant strain, hits give high values
# Method in brief: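 Part of a panel of yeast mutants defective in DNA damage repair or cell cycle regulation. Each strain is grown with compound, and inhibition is calculated relative to solvent-treated cultures.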
# [12] = NCI Yeast Anticancer Drug Screen. Data for the wt2 strain (AID 169);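 further: 0% = growth of vehicle-treated yeast cultures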; conditions: S. cerevisiae wt2 strain growth inhibition, hits give high values
# Method in brief: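 Genetically defined yeast strains from a DNA-repair/cell-cycle panel were used. Compound-exposed yeast growth was measured, and the inhibition was calculated relative to vehicle treatment.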
# [13] = NCI Yeast Anticancer Drug Screen. Data for the mlh1 strain (AID 171);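 further: 0% = growth of vehicle-treated control cultures of the same strain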; conditions: S. cerevisiae mlh1 strain growth inhibition, hits give high values
# Method in brief: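 Here the genetically defined yeast mutant is grown with each compound, and the extent to which its growth falls below that of vehicle-exposed cells is reported.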
# [14] = NCI Yeast Anticancer Drug Screen. Data for the sgs1 strain (AID 173);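 further: 0% = growth of vehicle-only control cultures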; conditions: S. cerevisiae sgs1 mutant, hits give high values
# Method in brief: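 Relative growth inhibition, referenced to vehicle, was determined in a yeast strain with a defined alteration affecting DNA damage repair or cell cycle control after compound exposure.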
# [15] = NCI Yeast Anticancer Drug Screen. Data for the mlh1 rad18 strain (AID 175); conditions: S. cerevisiae mlh1 rad18 strain growth inhibition, hits give high values
# Method in brief: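 In this whole-cell yeast screen, a strain with altered DNA damage repair is challenged with compound, and its growth is measured against matched vehicle-treated controls.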
# [16] = NCI Yeast Anticancer Drug Screen. Data for the rad18 strain (AID 177); conditions: S. cerevisiae rad18 mutant growth inhibition, hits give high values
# Method in brief: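 Screen uses a yeast strain with a defined lesion in DNA damage repair; compound effect is read as loss of growth compared to untreated vehicle cultures.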
# [17] = at 5.0 µM (retest, dose inferred, filed as 0.5)
# [18] = at 50.0 µM (retest, dose inferred, filed as 5.0)
structure (smiles),measurement,setting,value
C[N+](CCCl)(CCCl)Cc1cccc2cccc([N+](=O)[O-])c12,growth inhibition,[1]; at 1.2 µM,31%
same,growth inhibition,[1]; at 3.7 µM,47%
same,growth inhibition,[1]; at 11.0 µM,74% (active)
same,growth inhibition,[1]; at 33.0 µM,92% (active)
same,growth inhibition,[1]; at 100.0 µM,94% (active)
same,growth inhibition,[2]; at 1.2 µM,31%
same,growth inhibition,[2]; at 3.7 µM,9%
same,growth inhibition,[2]; at 11.0 µM,31%
same,growth inhibition,[2]; at 33.0 µM,28%
same,growth inhibition,[2]; at 100.0 µM,39%
same,growth inhibition,[3]; at 1.2 µM,20%
same,growth inhibition,[3]; at 3.7 µM,35%
same,growth inhibition,[3]; at 11.0 µM,80% (active)
same,growth inhibition,[3]; at 33.0 µM,95% (active)
same,growth inhibition,[3]; at 100.0 µM,96% (active)
same,growth inhibition,[4]; at 1.2 µM,3%
same,growth inhibition,[4]; at 3.7 µM,6%
same,growth inhibition,[4]; at 11.0 µM,-15%
same,growth inhibition,[4]; at 33.0 µM,-5%
same,growth inhibition,[4]; at 100.0 µM,9%
same,growth inhibition,[5]; at 1.2 µM,26%
same,growth inhibition,[5]; at 3.7 µM,44%
same,growth inhibition,[5]; [17],37%
same,growth inhibition,[5]; at 11.0 µM,67%
same,growth inhibition,[5]; at 33.0 µM,90% (active)
same,growth inhibition,[5]; [18],85% (active)
same,growth inhibition,[5]; at 50.0 µM,80.1% (active)
same,growth inhibition,[5]; at 100.0 µM,94% (active)
same,growth inhibition,[6]; at 1.2 µM,-4%
same,growth inhibition,[6]; at 3.7 µM,10%
same,growth inhibition,[6]; [17],1%
same,growth inhibition,[6]; at 11.0 µM,10%
same,growth inhibition,[6]; at 33.0 µM,44%
same,growth inhibition,[6]; [18],56%
same,growth inhibition,[6]; at 50.0 µM,47%
same,growth inhibition,[6]; at 100.0 µM,77% (active)
same,growth inhibition,[7]; at 1.2 µM,-9%
same,growth inhibition,[7]; at 3.7 µM,-1%
same,growth inhibition,[7]; at 11.0 µM,32%
same,growth inhibition,[7]; at 33.0 µM,88% (active)
same,growth inhibition,[7]; at 100.0 µM,89% (active)
same,growth inhibition,[8]; [17],15%
same,growth inhibition,[8]; [18],44%
same,growth inhibition,[8]; at 50.0 µM,39.2%
same,growth inhibition,[9]; at 1.2 µM,-8%
same,growth inhibition,[9]; at 3.7 µM,-10%
same,growth inhibition,[9]; at 11.0 µM,-17%
same,growth inhibition,[9]; at 33.0 µM,-13%
same,growth inhibition,[9]; at 100.0 µM,-6%
same,growth inhibition,[10]; [17],17%
same,growth inhibition,[10]; [18],78% (active)
same,growth inhibition,[10]; at 50.0 µM,74.5% (active)
same,growth inhibition,[11]; at 1.2 µM,-20%
same,growth inhibition,[11]; at 3.7 µM,-26%
same,growth inhibition,[11]; [17],9%
same,growth inhibition,[11]; at 11.0 µM,-22%
same,growth inhibition,[11]; at 33.0 µM,-10%
same,growth inhibition,[11]; [18],45%
same,growth inhibition,[11]; at 50.0 µM,0.4%
same,growth inhibition,[11]; at 100.0 µM,3%
same,growth inhibition,[12]; at 1.2 µM,-10%
same,growth inhibition,[12]; at 3.7 µM,-6%
same,growth inhibition,[12]; at 11.0 µM,-10%
same,growth inhibition,[12]; at 33.0 µM,-1%
same,growth inhibition,[12]; at 100.0 µM,23%
same,growth inhibition,[13]; at 1.2 µM,7%
same,growth inhibition,[13]; at 3.7 µM,-2%
same,growth inhibition,[13]; at 11.0 µM,-1%
same,growth inhibition,[13]; at 33.0 µM,4%
same,growth inhibition,[13]; at 100.0 µM,21%
same,growth inhibition,[14]; at 1.2 µM,20%
same,growth inhibition,[14]; at 3.7 µM,19%
same,growth inhibition,[14]; at 11.0 µM,41%
same,growth inhibition,[14]; at 33.0 µM,63%
same,growth inhibition,[14]; at 100.0 µM,77% (active)
same,growth inhibition,[15]; [17],31%
same,growth inhibition,[15]; [18],81% (active)
same,growth inhibition,[15]; at 50.0 µM,77.4% (active)
same,growth inhibition,[16]; at 1.2 µM,11%
same,growth inhibition,[16]; at 3.7 µM,56%
same,growth inhibition,[16]; at 11.0 µM,91% (active)
same,growth inhibition,[16]; at 33.0 µM,95% (active)
same,growth inhibition,[16]; at 100.0 µM,96% (active)
Cc1ccc2nc3sc(=O)sc3nc2c1,growth inhibition,[1]; at 1.2 µM,48%
same,growth inhibition,[1]; at 3.7 µM,66%
same,growth inhibition,[1]; at 11.0 µM,99% (active)
same,growth inhibition,[1]; at 33.0 µM,98% (active)
same,growth inhibition,[1]; at 100.0 µM,96% (active)
same,growth inhibition,[2]; at 1.2 µM,-2%
same,growth inhibition,[2]; at 3.7 µM,22%
same,growth inhibition,[2]; at 11.0 µM,88% (active)
same,growth inhibition,[2]; at 33.0 µM,98% (active)
same,growth inhibition,[2]; at 100.0 µM,97% (active)
same,growth inhibition,[3]; at 1.2 µM,26%
same,growth inhibition,[3]; at 3.7 µM,49%
same,growth inhibition,[3]; at 11.0 µM,79% (active)
same,growth inhibition,[3]; at 33.0 µM,96% (active)
same,growth inhibition,[3]; at 100.0 µM,95% (active)
same,growth inhibition,[4]; at 1.2 µM,22%
same,growth inhibition,[4]; at 3.7 µM,40%
same,growth inhibition,[4]; at 11.0 µM,96% (active)
same,growth inhibition,[4]; at 33.0 µM,98% (active)
same,growth inhibition,[4]; at 100.0 µM,98% (active)
same,growth inhibition,[5]; at 1.2 µM,13%
same,growth inhibition,[5]; at 3.7 µM,27%
same,growth inhibition,[5]; [17],27%
same,growth inhibition,[5]; at 11.0 µM,96% (active)
same,growth inhibition,[5]; at 33.0 µM,97% (active)
same,growth inhibition,[5]; [18],92% (active)
same,growth inhibition,[5]; at 50.0 µM,97% (active)
same,growth inhibition,[5]; at 100.0 µM,96% (active)
same,growth inhibition,[6]; at 1.2 µM,16%
same,growth inhibition,[6]; at 3.7 µM,37%
same,growth inhibition,[6]; [17],-7%
same,growth inhibition,[6]; at 11.0 µM,98% (active)
same,growth inhibition,[6]; at 33.0 µM,98% (active)
same,growth inhibition,[6]; [18],97% (active)
same,growth inhibition,[6]; at 50.0 µM,93.8% (active)
same,growth inhibition,[6]; at 100.0 µM,97% (active)
same,growth inhibition,[7]; at 1.2 µM,14%
same,growth inhibition,[7]; at 3.7 µM,33%
same,growth inhibition,[7]; at 11.0 µM,99% (active)
same,growth inhibition,[7]; at 33.0 µM,98% (active)
same,growth inhibition,[7]; at 100.0 µM,97% (active)
same,growth inhibition,[8]; [17],13%
same,growth inhibition,[8]; [18],94% (active)
same,growth inhibition,[8]; at 50.0 µM,98.1% (active)
same,growth inhibition,[9]; at 1.2 µM,-15%
same,growth inhibition,[9]; at 3.7 µM,7%
same,growth inhibition,[9]; at 11.0 µM,37%
same,growth inhibition,[9]; at 33.0 µM,94% (active)
same,growth inhibition,[9]; at 100.0 µM,97% (active)
same,growth inhibition,[10]; [17],30%
same,growth inhibition,[10]; [18],89% (active)
same,growth inhibition,[10]; at 50.0 µM,92% (active)
same,growth inhibition,[11]; at 1.2 µM,-2%
same,growth inhibition,[11]; at 3.7 µM,14%
same,growth inhibition,[11]; [17],59%
same,growth inhibition,[11]; at 11.0 µM,52%
same,growth inhibition,[11]; at 33.0 µM,97% (active)
same,growth inhibition,[11]; [18],91% (active)
same,growth inhibition,[11]; at 50.0 µM,97% (active)
same,growth inhibition,[11]; at 100.0 µM,95% (active)
same,growth inhibition,[12]; at 1.2 µM,11%
same,growth inhibition,[12]; at 3.7 µM,34%
same,growth inhibition,[12]; at 11.0 µM,95% (active)
same,growth inhibition,[12]; at 33.0 µM,98% (active)
same,growth inhibition,[12]; at 100.0 µM,97% (active)
same,growth inhibition,[13]; at 1.2 µM,27%
same,growth inhibition,[13]; at 3.7 µM,50%
same,growth inhibition,[13]; at 11.0 µM,98% (active)
same,growth inhibition,[13]; at 33.0 µM,98% (active)
same,growth inhibition,[13]; at 100.0 µM,95% (active)
same,growth inhibition,[14]; at 1.2 µM,42%
same,growth inhibition,[14]; at 3.7 µM,68%
same,growth inhibition,[14]; at 11.0 µM,97% (active)
same,growth inhibition,[14]; at 33.0 µM,97% (active)
same,growth inhibition,[14]; at 100.0 µM,96% (active)
same,growth inhibition,[15]; [17],38%
same,growth inhibition,[15]; [18],91% (active)
same,growth inhibition,[15]; at 50.0 µM,96.2% (active)
same,growth inhibition,[16]; at 1.2 µM,29%
same,growth inhibition,[16]; at 3.7 µM,56%
same,growth inhibition,[16]; at 11.0 µM,99% (active)
same,growth inhibition,[16]; at 33.0 µM,98% (active)
same,growth inhibition,[16]; at 100.0 µM,97% (active)
